We go through 17 compounds from ChEMBL document CHEMBL1961873, “Compounds: GSK PKIS; Assays: Nanosyn kinase panel” (2012).

SMILES strings stand for the structures.

The target of experiment [1] is Calcium/calmodulin-dependent protein kinase type II subunit alpha (Homo sapiens) (UniProt Q9UQM7). Conditions: at 1 µM.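 Also: reported value is a mean percent inhibition of CAMK2A.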
For experiment [2], the target named is Calcium/calmodulin-dependent protein kinase type II subunit delta (Homo sapiens) (UniProt Q13557). Conditions: at 0.1 µM.
Experiment [3] shares this target. Particulars: at 1 µM.
For experiment [4], the target named is T1, Calcium/calmodulin-dependent protein kinase type IV (Homo sapiens) (UniProt Q16566).
T1 sequence (whole entry): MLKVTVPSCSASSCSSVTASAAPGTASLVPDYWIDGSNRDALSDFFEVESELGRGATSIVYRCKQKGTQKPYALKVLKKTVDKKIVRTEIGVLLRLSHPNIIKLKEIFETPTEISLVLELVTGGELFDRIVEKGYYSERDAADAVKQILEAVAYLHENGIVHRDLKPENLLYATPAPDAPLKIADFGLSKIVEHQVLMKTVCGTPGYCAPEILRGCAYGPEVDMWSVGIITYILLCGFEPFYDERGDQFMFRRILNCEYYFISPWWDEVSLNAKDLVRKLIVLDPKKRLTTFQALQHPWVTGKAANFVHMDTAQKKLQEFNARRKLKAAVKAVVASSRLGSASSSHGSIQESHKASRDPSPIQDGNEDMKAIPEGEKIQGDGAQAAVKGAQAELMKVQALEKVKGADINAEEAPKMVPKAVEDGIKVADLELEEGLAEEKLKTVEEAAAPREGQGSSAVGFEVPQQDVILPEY
Conditions: at 0.1 µM.

The target in experiment [5] is T1, Calcium/calmodulin-dependent protein kinase type IV (Homo sapiens). Particulars: at 1 µM.
Experiment [6] addresses T2, Serine/threonine-protein kinase Chk1 (Homo sapiens) (UniProt O14757).
T2 sequence (whole entry): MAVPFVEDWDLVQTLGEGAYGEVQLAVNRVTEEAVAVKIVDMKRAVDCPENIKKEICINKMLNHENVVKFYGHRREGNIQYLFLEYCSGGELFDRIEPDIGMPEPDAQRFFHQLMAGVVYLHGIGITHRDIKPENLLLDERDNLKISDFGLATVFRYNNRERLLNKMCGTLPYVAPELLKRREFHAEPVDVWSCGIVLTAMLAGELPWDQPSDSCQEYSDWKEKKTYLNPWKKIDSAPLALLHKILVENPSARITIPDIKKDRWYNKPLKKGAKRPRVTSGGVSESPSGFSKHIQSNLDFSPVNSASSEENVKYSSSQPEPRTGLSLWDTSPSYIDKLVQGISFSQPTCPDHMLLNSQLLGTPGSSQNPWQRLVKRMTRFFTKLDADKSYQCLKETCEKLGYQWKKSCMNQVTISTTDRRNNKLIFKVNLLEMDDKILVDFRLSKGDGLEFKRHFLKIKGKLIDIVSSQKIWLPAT
Particulars: at 0.1 µM.

The target in experiment [7] is T2, Serine/threonine-protein kinase Chk1 (Homo sapiens). Particulars: at 1 µM.
Experiment [8] addresses Serine/threonine-protein kinase Chk2 (Homo sapiens) (UniProt O96017). Conditions: at 0.1 µM.
For experiment [9] the target is unchanged. Particulars: at 1 µM.
Experiment [10] addresses Death-associated protein kinase 1 (Homo sapiens) (UniProt P53355). Conditions: at 0.1 µM.

Death-associated protein kinase 1 (Homo sapiens), sequence (P53355 whole entry, looked up): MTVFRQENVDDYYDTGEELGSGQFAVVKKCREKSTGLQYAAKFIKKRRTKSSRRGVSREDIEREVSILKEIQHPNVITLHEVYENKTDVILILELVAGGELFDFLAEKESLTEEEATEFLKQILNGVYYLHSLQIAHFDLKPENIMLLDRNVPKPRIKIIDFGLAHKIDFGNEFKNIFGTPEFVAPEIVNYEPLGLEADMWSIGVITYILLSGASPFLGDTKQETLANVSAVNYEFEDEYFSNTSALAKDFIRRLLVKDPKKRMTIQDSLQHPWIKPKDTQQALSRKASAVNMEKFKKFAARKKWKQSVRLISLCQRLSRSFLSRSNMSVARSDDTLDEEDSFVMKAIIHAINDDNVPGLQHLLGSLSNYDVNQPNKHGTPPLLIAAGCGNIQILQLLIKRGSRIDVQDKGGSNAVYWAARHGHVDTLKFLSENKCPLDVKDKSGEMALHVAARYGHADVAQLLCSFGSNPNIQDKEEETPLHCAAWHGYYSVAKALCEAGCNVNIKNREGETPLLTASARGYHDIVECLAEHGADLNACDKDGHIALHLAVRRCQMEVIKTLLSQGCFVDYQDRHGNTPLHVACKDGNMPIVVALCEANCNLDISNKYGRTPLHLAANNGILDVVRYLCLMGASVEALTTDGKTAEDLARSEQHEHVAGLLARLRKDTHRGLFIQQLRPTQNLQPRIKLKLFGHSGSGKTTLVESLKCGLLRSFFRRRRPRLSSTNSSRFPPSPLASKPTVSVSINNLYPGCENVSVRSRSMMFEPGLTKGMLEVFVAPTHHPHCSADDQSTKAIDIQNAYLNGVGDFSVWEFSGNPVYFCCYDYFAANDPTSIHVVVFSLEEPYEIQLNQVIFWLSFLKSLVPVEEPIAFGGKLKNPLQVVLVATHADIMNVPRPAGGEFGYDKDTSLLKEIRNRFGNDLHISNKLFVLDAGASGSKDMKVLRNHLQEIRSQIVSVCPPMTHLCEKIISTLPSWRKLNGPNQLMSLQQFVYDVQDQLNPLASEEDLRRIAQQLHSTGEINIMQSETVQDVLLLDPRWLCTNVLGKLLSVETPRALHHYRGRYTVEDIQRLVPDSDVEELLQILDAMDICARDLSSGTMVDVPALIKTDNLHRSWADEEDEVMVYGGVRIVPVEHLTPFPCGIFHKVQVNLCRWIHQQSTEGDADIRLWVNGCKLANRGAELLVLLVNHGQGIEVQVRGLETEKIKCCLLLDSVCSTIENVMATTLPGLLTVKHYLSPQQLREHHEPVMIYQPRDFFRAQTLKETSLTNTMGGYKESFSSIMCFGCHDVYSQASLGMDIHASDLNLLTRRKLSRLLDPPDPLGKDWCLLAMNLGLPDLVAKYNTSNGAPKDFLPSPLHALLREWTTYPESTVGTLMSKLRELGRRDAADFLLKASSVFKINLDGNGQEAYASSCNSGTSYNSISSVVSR
Serine/threonine-protein kinase Chk2 (Homo sapiens), sequence (O96017 whole entry): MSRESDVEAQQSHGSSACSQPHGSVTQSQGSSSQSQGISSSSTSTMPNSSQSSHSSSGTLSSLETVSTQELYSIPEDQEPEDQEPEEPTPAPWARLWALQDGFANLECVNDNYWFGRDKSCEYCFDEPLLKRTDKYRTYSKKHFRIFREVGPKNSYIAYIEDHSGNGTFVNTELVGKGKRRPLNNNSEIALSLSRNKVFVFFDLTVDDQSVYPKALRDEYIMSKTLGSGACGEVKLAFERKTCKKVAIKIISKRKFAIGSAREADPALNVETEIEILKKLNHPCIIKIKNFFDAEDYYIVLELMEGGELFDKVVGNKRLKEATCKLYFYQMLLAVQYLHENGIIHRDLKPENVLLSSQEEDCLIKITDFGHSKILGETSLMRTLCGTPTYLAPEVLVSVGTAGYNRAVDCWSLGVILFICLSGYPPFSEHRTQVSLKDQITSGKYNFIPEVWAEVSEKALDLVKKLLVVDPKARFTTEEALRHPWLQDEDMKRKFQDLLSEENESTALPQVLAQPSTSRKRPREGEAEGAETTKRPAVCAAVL
Calcium/calmodulin-dependent protein kinase type II subunit delta (Homo sapiens), sequence (Q13557 whole entry): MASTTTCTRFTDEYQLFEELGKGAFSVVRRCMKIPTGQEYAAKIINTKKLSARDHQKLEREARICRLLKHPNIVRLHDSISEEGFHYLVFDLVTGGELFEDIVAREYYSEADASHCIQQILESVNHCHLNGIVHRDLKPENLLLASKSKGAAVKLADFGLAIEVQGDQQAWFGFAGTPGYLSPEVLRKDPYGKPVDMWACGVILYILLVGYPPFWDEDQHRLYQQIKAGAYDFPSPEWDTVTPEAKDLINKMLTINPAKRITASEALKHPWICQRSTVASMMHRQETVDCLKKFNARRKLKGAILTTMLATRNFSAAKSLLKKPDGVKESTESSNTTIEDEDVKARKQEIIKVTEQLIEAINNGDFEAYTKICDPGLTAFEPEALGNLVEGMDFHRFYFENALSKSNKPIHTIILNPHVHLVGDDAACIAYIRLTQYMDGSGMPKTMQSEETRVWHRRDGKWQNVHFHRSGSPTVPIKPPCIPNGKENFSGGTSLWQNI
Calcium/calmodulin-dependent protein kinase type II subunit alpha (Homo sapiens), sequence (Q9UQM7 whole entry): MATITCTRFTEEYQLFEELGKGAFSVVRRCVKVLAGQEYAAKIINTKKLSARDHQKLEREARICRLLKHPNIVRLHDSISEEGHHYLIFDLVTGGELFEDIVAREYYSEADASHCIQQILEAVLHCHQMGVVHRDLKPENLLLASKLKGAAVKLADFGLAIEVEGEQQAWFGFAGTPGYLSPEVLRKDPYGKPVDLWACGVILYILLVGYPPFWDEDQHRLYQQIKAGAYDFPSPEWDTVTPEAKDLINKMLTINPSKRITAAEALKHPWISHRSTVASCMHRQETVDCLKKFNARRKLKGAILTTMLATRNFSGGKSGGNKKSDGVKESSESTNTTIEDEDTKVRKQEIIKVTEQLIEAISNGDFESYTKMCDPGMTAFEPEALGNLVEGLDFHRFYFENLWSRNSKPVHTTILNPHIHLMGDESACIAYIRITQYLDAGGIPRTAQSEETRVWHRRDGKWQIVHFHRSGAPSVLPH

In general, inhibition refers to the drop in the measured response relative to a control, in per cent. In the case of `COC(=O)Nc1nc2cc(Oc3cccc(NC(=O)Nc4cc(C(F)(F)F)ccc4F)c3)ccc2[nH]1`, the inhibition was 0.78% in [1]; 0.53% in experiment [2]; 0.94% in experiment [3]; 1.37% in experiment [4]; 0.22% in [5]; -2.61% in [6]. Besides, the inhibition in experiment [7] is -1.51%; in experiment [8], -0.85%; in experiment [9] it was 0.45%; in experiment [10], 0.43%.
For the compound `CN(C)c1cc2c(Nc3ccc4nc(Cc5ccccc5)[nH]c4c3)ncnc2cn1`, the inhibition in experiment [1] was 4.09%; in [2] it was 4.46%; in experiment [3], 4.05%; in experiment [4], 1.47%; in experiment [5], -2.01%; in experiment [6] it was 7.31%. Further, the inhibition in experiment [7] is 6.99%; in experiment [8], 2.75%; in experiment [9] it was 9.92%; in [10], 5.94%.
Take `CC(C)=Cc1cccc2c1/C(=N/Nc1ccc(S(N)(=O)=O)cc1)C(=O)N2`: the inhibition in experiment [1] was 6.48%; in [2] it was 2.83%; in [3], 11.3%; in experiment [4], -1.55%; in experiment [5], -0.74%; in experiment [6], 6.35%. Further, the inhibition in [7] came to 10.3%; in [8] it was 5.36%; in [9] it was 9.14%; in [10], 9.26%.
For the compound `CS(=O)(=O)CCNCc1ccc(-c2ccc3ncnc(Nc4ccc(OCc5ccccc5)c(Cl)c4)c3c2)o1`, the inhibition in experiment [1] is -1.87%; in [2], -1.29%; in [3], 1.59%; in experiment [4], 0.2%; in [5] it was 1.37%; in experiment [6] it was -6.61%. For the same compound, the inhibition in experiment [7] was -6.9%; in [8], -6.13%; in [9], -4.43%; in experiment [10] it was -9.06%.
Turning to `Nc1ncnc2occ(-c3ccc(NC(=O)Nc4cc(C(F)(F)F)cc(C(F)(F)F)c4)cc3)c12`, the inhibition came to 2.09% in [1]; 2.95% in experiment [2]; 1.63% in experiment [3]; 0.17% in [4]; 3.99% in experiment [5]; 1.83% in experiment [6]. For the same compound, the inhibition in [7] stood at 5.4%; in experiment [8] it was 1.45%; in experiment [9], 2.14%; in experiment [10], 1.57%.
In the case of `CCCN1CCC=C(c2ccc(Nc3nc(Nc4ccccc4C(N)=O)c4cc[nH]c4n3)c(C)c2)C1`, the inhibition in experiment [1] is 8.19%; in [2] it was 5.36%; in experiment [3], 20.6%; in experiment [4] it was -0.28%; in experiment [5], 9.19%; in experiment [6], 1.09%. Further, the inhibition turned out to be 8.05% in experiment [7], 13.1% in experiment [8], 51.3% in experiment [9] and 6.81% in experiment [10].
Take `COc1ccc(COc2ccc(Cc3cnc(N)nc3N)cc2OC)cc1`: the inhibition came to 5.8% in experiment [1]; 2.39% in experiment [2]; 2.5% in experiment [3]; 1.77% in experiment [4]; 3.54% in experiment [5]; 5.47% in experiment [6]. Besides, the inhibition amounted to 7.23% in experiment [7], 5.87% in [8], 4.77% in experiment [9] and 8.9% in [10].
On to `CS(=O)(=O)CCNCc1nc(-c2ccc3ncnc(Nc4ccc(F)c(Cl)c4)c3c2)cs1`, for which the inhibition in experiment [1] was 3.45%; in [2], 1.76%; in experiment [3], 3.83%; in experiment [4], -0.31%; in experiment [5], 0.31%; in experiment [6], 2.71%. Also, the inhibition in [7] is 3.9%; in [8] it was -0.4%; in experiment [9], 1.15%; in [10], 4.88%.
As to `N#Cc1c(NC(=O)c2cccc3ccccc23)sc2c1CCCC2`, the inhibition worked out at 1.93% in experiment [1]; 2.34% in experiment [2]; 4.57% in experiment [3]; 2.05% in experiment [4]; 1.58% in experiment [5]; 7.17% in [6]. In addition, the inhibition in experiment [7] was 10.4%; in experiment [8], 6.18%; in experiment [9], 6.56%; in [10] it was 8.89%.
For the compound `Fc1cccc(COc2ccc(Nc3ncnc4cc(-c5ccc[nH]5)sc34)cc2Cl)c1`, the inhibition was 0.84% in experiment [1]; 1.12% in experiment [2]; 2.72% in experiment [3]; 1.44% in experiment [4]; 1.44% in [5]; -0.13% in experiment [6]. In addition, the inhibition in [7] was 3.63%; in [8], 0.71%; in experiment [9], 3.96%; in experiment [10], -1.32%.
As to `COc1cc2ncn(-c3cc(OCc4ccccc4C(F)(F)F)c(C(N)=O)s3)c2cc1OC`, the inhibition in experiment [1] was -0.1%; in experiment [2], 3.23%; in experiment [3] it was 7.03%; in experiment [4], -2.38%; in [5] it was -1.47%; in experiment [6], 2.54%. Also, the inhibition in [7] was determined as 3.46%; in experiment [8] it was 3.3%; in experiment [9], 5.56%; in [10], 4.32%.
With `CC1=C(C(=O)Nc2ccc3[nH]ncc3c2)C(c2ccc(F)cc2)NC(=O)N1` (stereo not given), the inhibition is 0.1% in [1]; 1.48% in experiment [2]; 1.35% in experiment [3]; 0.3% in experiment [4]; -0.21% in experiment [5]; 0.87% in [6]. Moreover, the inhibition in experiment [7] was 4.3%; in experiment [8] it was 1.2%; in [9], 2.29%; in experiment [10], 1.6%.
As to `Cc1cc(O)cc(C)c1/C=C/c1cncc(-c2nn[nH]n2)c1`, the inhibition in [1] is 3.79%; in [2], 4.52%; in [3], 4.7%; in experiment [4], -0.07%; in experiment [5], -1.05%; in experiment [6], -7.2%. For the same compound, the inhibition in [7] is 2.19%; in experiment [8], 3.38%; in [9], 5.57%; in experiment [10], 3.16%.
Consider `[O-][S+]1CCN(Cc2ccc(-c3ccc4ncnc(Nc5ccc(OCc6ccccc6)c(F)c5)c4c3)o2)CC1`, for which the inhibition came out at 2.39% in experiment [1]; 2.36% in experiment [2]; 2.19% in [3]; 0.91% in experiment [4]; 0.5% in experiment [5]; 0.15% in experiment [6]. Also, the inhibition is 3.65% in experiment [7], 2.23% in [8], 7.61% in experiment [9] and 2.43% in experiment [10].
On to `Cc1ccc(C(=O)NC2CCCCC2)cc1-c1ccc(C(=O)NCC2CC2)cc1`, for which the inhibition in experiment [1] worked out at 4.57%; in experiment [2] it was 4.88%; in experiment [3], 2.35%; in experiment [4] it was 3.22%; in [5], 3.67%; in experiment [6] it was 6.06%. Also, the inhibition in experiment [7] stood at 5.14%; in experiment [8], 1.33%; in [9], 1.29%; in [10], 3.76%.
In the case of `CCCN1CCC(Oc2cc(Nc3nc(Nc4cccc(F)c4C(N)=O)c4cc[nH]c4n3)c(OC)cc2Cl)CC1`, the inhibition in experiment [1] came out at 4.06%; in experiment [2] it was 3.15%; in [3], 16.5%; in [4], 9.59%; in [5], 31.1%; in experiment [6] it was 1.9%. In addition, the inhibition amounted to 3.67% in experiment [7], 1.65% in [8], 33.6% in experiment [9] and 0.88% in experiment [10].
Take `O=C(Nc1n[nH]c2nc(-c3ccco3)c(Br)cc12)C1CC1`: the inhibition in experiment [1] stood at 2.92%; in experiment [2], 3.12%; in experiment [3], 4.6%; in experiment [4] it was 1.47%; in experiment [5], 2.02%; in experiment [6] it was 3.44%. The inhibition was determined as 4.35% in experiment [7], 2.64% in experiment [8], 2.71% in experiment [9] and 3.14% in experiment [10].
